Reference: PubChem BioAssay AID1159580 (chemical genetic matrix, 2015)
In all, about 5,500 compounds went through this assay and about 2,000 (36%) were called active. Another 18% or so got no clear call; they are omitted. Cut-off read from the data, not from the text of the source: active = normalized growth mostly below about 0.91 (no sharp cut-off); inconclusive = no clear call, values can overlap the other calls; inactive = mostly above about 0.92. The list shows a part of the results.

Assay: chemical genetic growth profiling, strain panel (AID 1159580);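 note: tested at 20 µM; growth read once vehicle control cultures reached saturation at 30 °C; 1 = growth at the plate median or of vehicle wells; lower values mean less growth of the strain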
Details: S. cerevisiae deletion strains, growth OD
[1] = locus YHR030C, strain SLT2, active compounds read low

Measured: normalized growth

O=C1ON=C(c2ccccc2)/C1=C/c1ccc(Cl)cc1
inactive: locus YLR262C, strain YPT6, active compounds read low 0.834
active: locus YAL013W, strain DEP1, active compounds read low 0.174 | locus YBR229C, strain ROT2, active compounds read low 0.145 | locus YDL101C, strain DUN1, active compounds read low 0.203 | locus YDL134C, strain PPH21, active compounds read low 0.77 | locus YEL061C, strain CIN8, active compounds read low 0.637 | locus YGR078C, strain PAC10, active compounds read low 0.138 | [1] 0.16 | locus YHR087W, strain rtc3, active compounds read low 0.172 | locus YJR043C, strain POL32, active compounds read low 0.198 | locus YJR075W, strain HOC1, active compounds read low 0.129 | locus YKL190W, strain CNB1, active compounds read low 0.523 | locus YLR039C, strain RIC1, active compounds read low 0.782 | locus YLR058C, strain SHM2 (second series), active compounds read low 0.311 | locus YLR085C, strain ARP6, active compounds read low 0.297 | locus YML094W, strain GIM5, active compounds read low 0.584 | locus YMR219W, strain ESC1, active compounds read low 0.172 | locus YNL153C, strain GIM3, active compounds read low 0.105 | locus YNL298W, strain CLA4 (second series), active compounds read low 0.481 | locus YNL322C, strain KRE1, active compounds read low 0.472 | locus YNR030W, strain Alg12, active compounds read low 0.462 | locus YPL055C, strain LGE1, active compounds read low 0.11 | locus YPL241C, strain CIN2, active compounds read low 0.331 | locus YPR135W, strain CTF4, active compounds read low 0.294

COc1cccc2c1C(=O)c1c(O)c3c(c(O)c1C2=O)C[C@@](O)(C(=O)CO)C[C@@H]3O[C@H]1C[C@H](N)[C@@H](O)[C@H](C)O1
active: locus YAL021C, strain ccr4, active compounds read low 0.648 | locus YAL026C, strain drs2, active compounds read low 0.894 | locus YAL030W, strain snc1, active compounds read low 0.891 | locus YBL061C, strain skt5, active compounds read low 0.888 | locus YBR009C, strain hhf1, active compounds read low 0.552 | locus YBR023C, strain chs3, active compounds read low 0.894 | locus YBR231C, strain swc5, active compounds read low 0.692 | locus YCL011C, strain gbp2, active compounds read low 0.845 | locus YCL016C, strain dcc1, active compounds read low 0.753 | locus YCL061C, strain MRC1, active compounds read low 0.897 | locus YDR069C, strain doa4, active compounds read low 0.848 | locus YDR137W, strain rgp1, active compounds read low 0.846 | locus YDR159W, strain sac3, active compounds read low 0.501 | locus YDR297W, strain sur2, active compounds read low 0.906 | locus YDR334W, strain swr1, active compounds read low 0.78 | locus YER015W, strain faa2, active compounds read low 0.801 | locus YER016W, strain bim1, active compounds read low 0.862 | locus YER155C, strain BEM2 (second series), active compounds read low 0.595 | locus YFR010W, strain ubp6, active compounds read low 0.867 | locus YGL227W, strain vid30, active compounds read low 0.889 | locus YGL240W, strain doc1, active compounds read low 0.488 | locus YGL253W, strain hxk2, active compounds read low 0.576 | locus YHR013C, strain ard1, active compounds read low 0.635 | locus YHR027C, strain rpn1, active compounds read low 0.854 | locus YHR142W, strain chs7, active compounds read low 0.84 | locus YJL092W, strain hpr5, active compounds read low 0.855 | locus YJL095W, strain BCK1 (second series), active compounds read low 0.913 | locus YJL115W, strain asf1, active compounds read low 0.682 | locus YJL129C, strain trk1, active compounds read low 0.337 | locus YJL164C, strain tpk1, active compounds read low 0.737 | locus YJL166W, strain qcr8, active compounds read low 0.59 | locus YKL160W, strain elf1, active compounds read low 0.75 | locus YLL001W, strain dnm1, active compounds read low 0.875 | locus YLL026W, active compounds read low 0.851 | locus YLL041C, strain sdh2, active compounds read low 0.918 | locus YLR027C, strain aat2, active compounds read low 0.821 | locus YLR221C, strain rsa3, active compounds read low 0.759 | locus YLR258W, strain gsy2, active compounds read low 0.834 | locus YLR262C, strain YPT6 (second series), active compounds read low 0.826 | locus YLR320W, strain mms22, active compounds read low 0.312 | locus YLR342W, strain FKS1, active compounds read low 0.873 | locus YLR357W, strain rsc2, active compounds read low 0.785 | locus YML120C, strain ndi1, active compounds read low 0.794 | locus YMR058W, strain fet3, active compounds read low 0.806 | locus YMR125W, strain sto1, active compounds read low 0.825 | locus YMR205C, strain PFK2, active compounds read low 0.634 | locus YNL071W, strain lat1, active compounds read low 0.689 | locus YNL209W, strain ssb2, active compounds read low 0.899 | locus YNL248C, strain rpa49, active compounds read low 0.177 | locus YOR001W, strain rrp6, active compounds read low 0.875 | locus YOR070C, strain gyp1, active compounds read low 0.863 | locus YOR080W, strain dia2, active compounds read low 0.89 | locus YOR083W, strain WHI5, active compounds read low 0.804 | locus YOR106W, strain vam3, active compounds read low 0.682 | locus YOR265W, strain rbl2, active compounds read low 0.879 | locus YOR270C, strain vph1, active compounds read low 0.766 | locus YOR290C, strain snf2, active compounds read low 0.78 | locus YPL051W, strain arl3, active compounds read low 0.8 | locus YPL078C, strain atp4, active compounds read low 0.785 | locus YPL106C, strain sse1, active compounds read low 1.2 [resistant] | locus YPL240C, strain hsp82, active compounds read low 0.926
inactive: locus YBR171W, strain sec66, active compounds read low 0.985 | locus YBR279W, strain paf1, active compounds read low 0.958 | locus YCL069W, strain vba3, active compounds read low 0.965 | locus YCR088W, strain abp1, active compounds read low 0.953 | locus YDL005C, strain med2, active compounds read low 0.951 | locus YDL040C, strain nat1, active compounds read low 0.947 | locus YDR001C, strain nth1, active compounds read low 0.937 | locus YDR195W, strain ref2 1.09 | locus YDR335W, strain msn5, active compounds read low 0.928 | locus YDR392W, strain spt3, active compounds read low 0.906 | locus YEL003W, strain gim4, active compounds read low 0.955 | locus YEL037C, strain rad23, active compounds read low 0.991 | locus YEL061C, strain CIN8 (second series), active compounds read low 0.982 | locus YER111C, strain swi4, active compounds read low 0.988 | locus YGL167C, strain pmr1, active compounds read low 0.969 | locus YGL173C, strain kem1, active compounds read low 0.997 | [1] 1.01 | locus YHR079C, strain IRE1, active compounds read low 0.994 | locus YJL095W, strain BCK1, active compounds read low 0.958 | locus YJL154C, strain vps35, active compounds read low 0.952 | locus YJL187C, strain SWE1, active compounds read low 0.93 | locus YJR066W, strain TOR1, active compounds read low 0.948 | locus YKR026C, strain gcn3, active compounds read low 0.926 | locus YKR091W, strain srl3, active compounds read low 0.943 | locus YLR113W, strain HOG1, active compounds read low 0.91 | locus YLR370C, strain arc18, active compounds read low 0.96 | locus YLR384C, strain iki3, active compounds read low 0.977 | locus YMR129W, active compounds read low 0.963 | locus YMR231W, strain pep5, active compounds read low 0.967 | locus YNL183C, strain NPR1, active compounds read low 0.935 | locus YNL322C, strain KRE1 (second series), active compounds read low 0.943 | locus YNR049C, strain mso1, active compounds read low 0.937 | locus YOR231W, strain MKK1, active compounds read low 0.997 | locus YPL256C, strain CLN2, active compounds read low 0.981
